Test results taken from PubChem BioAssay (EPA / NIEHS).
Calls of active or inactive are those of the source. How the source made its calls: active means hit-call score of the fitted dose curve at least 0.9, where 1 is the maximum; inactive means score below 0.9.

How the values were obtained:
Conditions in all cases: mRNA level, 48 h; actives raise or lower the signal
[1] = read-out: Lipoprotein lipase (LPL), LPL (gene 4023); assay: LTEA_HepaRG_LPL: Life Technologies and Expression Analysis (LTEA) Assay for Lipoprotein lipase (LPL) using HepaRG (AID 2283515)
Method in brief: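 Differentiated human HepaRG cells in serum-free induction medium were exposed in duplicate for 48 h to eight half-log concentrations (top 100 uM) in 0.5% DMSO. LPL mRNA was quantified by TaqMan qRT-PCR, normalized to ACTB, GAPDH and POLR2A.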

[2] = read-out: MicroRNA 122 (MIR122), gene 406906; assay: LTEA_HepaRG_MIR122: Life Technologies and Expression Analysis (LTEA) Assay for MicroRNA 122 (MIR122) using HepaRG (AID 2283516); further: the transcript read is the microRNA miR-122
Method in brief: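 Differentiated human HepaRG cells in serum-free induction medium exposed 48 h to 8 half-log concentrations from 100 uM in 0.5% DMSO, duplicate. MIR122 quantified by Fluidigm TaqMan qRT-PCR, normalised to ACTB, GAPDH, POLR2A; fold change fitted bidirectionally versus DMSO.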

[3] = read-out: matrix metalloproteinase-10 (MMP10), MMP10 (gene 4319); assay: LTEA_HepaRG_MMP10: Life Technologies and Expression Analysis (LTEA) Assay for matrix metalloproteinase-10 (MMP10) using HepaRG (AID 2283517)
Method in brief: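 HepaRG, collagen I, ~100,000 cells/well; serum-free induction medium; 48 h exposure, duplicate, 8-pt half-log to 100 uM, 0.5% DMSO. Readout: TaqMan qRT-PCR, normalized to ACTB/GAPDH/POLR2A; bidirectional fit vs DMSO.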

MYC, MYC (gene 4609) = assay: LTEA_HepaRG_MYC: Life Technologies and Expression Analysis (LTEA) Assay for MYC using HepaRG (AID 2283518)
Method in brief: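 Differentiated human HepaRG cells, plated 48 h then switched to serum-free induction medium, were exposed in duplicate for 48 h to 8-point half-log series up to 100 uM in 0.5% DMSO. MYC mRNA measured by qRT-PCR, normalized to ACTB/GAPDH/POLR2A.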

[4] = read-out: matrix metalloproteinase-3 (MMP3), MMP3 (gene 4314); assay: LTEA_HepaRG_MMP3: Life Technologies and Expression Analysis (LTEA) Assay for matrix metalloproteinase-3 (MMP3) using HepaRG (AID 2283519)
Method in brief: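 Differentiated human HepaRG cells, plated 48 h on collagen I, were exposed in duplicate for 48 h in serum-free induction medium to eight half-log concentrations up to 100 uM in 0.5% DMSO. MMP3 mRNA was quantified by TaqMan qRT-PCR, normalised to ACTB, GAPDH and POLR2A.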

[5] = read-out: Paternally Expressed 10 (PEG10), PEG10 (gene 23089); assay: LTEA_HepaRG_PEG10: Life Technologies and Expression Analysis (LTEA) Assay for Paternally Expressed 10 (PEG10) using HepaRG (AID 2283520)
Method in brief: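 Differentiated HepaRG cells exposed 48 h in serum-free induction medium to eight half-log concentrations topping at 100 uM, 0.5% DMSO, in duplicate. PEG10 mRNA quantified by TaqMan qRT-PCR, normalized to ACTB, GAPDH and POLR2A; bidirectional fit versus DMSO.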

[6] = read-out: Protein phosphatase 2A (PPP2R4), PTPA (gene 5524); assay: LTEA_HepaRG_PPP2R4: Life Technologies and Expression Analysis (LTEA) Assay for Protein phosphatase 2A (PPP2R4) using HepaRG (AID 2283522)
Method in brief: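 Differentiated human HepaRG cells in serum-free induction medium were exposed 48 h to 8 concentrations (top 100 µM, half-log steps, duplicate) in 0.5% DMSO. PPP2R4 mRNA was measured by TaqMan qRT-PCR, normalised to ACTB, GAPDH and POLR2A, and fitted bidirectionally versus DMSO.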

[7] = read-out: Phosphatase and tensin (PTEN), PTEN (gene 5728); assay: LTEA_HepaRG_PTEN: Life Technologies and Expression Analysis (LTEA) Assay for Phosphatase and tensin (PTEN) using HepaRG (AID 2283523)
Method in brief: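 Differentiated human HepaRG cells, plated 48 h then switched to serum-free induction medium, were exposed in duplicate for 48 h to eight half-log concentrations up to 100 uM in 0.5% DMSO. PTEN mRNA measured by TaqMan qRT-PCR, normalized to ACTB/GAPDH/POLR2A, bidirectional fit versus DMSO.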

[8] = read-out: solute carrier (SLC22A1), SLC22A1 (gene 6580); assay: LTEA_HepaRG_SLC22A1: Life Technologies and Expression Analysis (LTEA) Assay for solute carrier (SLC22A1) using HepaRG (AID 2283524)
Method in brief: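 Human HepaRG cells were plated 48 h, switched to serum-free induction medium, then exposed in duplicate for 48 h to 8-point half-log series from 100 uM in 0.5% DMSO. SLC22A1 mRNA measured by qRT-PCR, normalized to ACTB/GAPDH/POLR2A, fitted bidirectionally versus DMSO.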

[9] = read-out: Nuclear factor NF-kappa-B p105 subunit (Homo sapiens) (UniProt P19838); assay: LTEA_HepaRG_NFKB1: Life Technologies and Expression Analysis (LTEA) Assay for Nuclear Factor Kappa B Subunit 1 (NFKB1) using HepaRG (AID 2283521);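 further: TaqMan qRT-PCR transcript normalised to ACTB GAPDH and POLR2A housekeeping genes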
Method in brief: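 Differentiated human HepaRG cells were exposed for 48 h in serum-free induction medium to eight concentrations (top 100 uM, half-log steps, 0.5% DMSO), in duplicate. NFKB1 mRNA was measured by TaqMan qRT-PCR, normalized to ACTB/GAPDH/POLR2A, and fitted bidirectionally against DMSO.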

Measured: AC50

Sequence of Nuclear factor NF-kappa-B p105 subunit (Homo sapiens) (P19838 whole entry, looked up): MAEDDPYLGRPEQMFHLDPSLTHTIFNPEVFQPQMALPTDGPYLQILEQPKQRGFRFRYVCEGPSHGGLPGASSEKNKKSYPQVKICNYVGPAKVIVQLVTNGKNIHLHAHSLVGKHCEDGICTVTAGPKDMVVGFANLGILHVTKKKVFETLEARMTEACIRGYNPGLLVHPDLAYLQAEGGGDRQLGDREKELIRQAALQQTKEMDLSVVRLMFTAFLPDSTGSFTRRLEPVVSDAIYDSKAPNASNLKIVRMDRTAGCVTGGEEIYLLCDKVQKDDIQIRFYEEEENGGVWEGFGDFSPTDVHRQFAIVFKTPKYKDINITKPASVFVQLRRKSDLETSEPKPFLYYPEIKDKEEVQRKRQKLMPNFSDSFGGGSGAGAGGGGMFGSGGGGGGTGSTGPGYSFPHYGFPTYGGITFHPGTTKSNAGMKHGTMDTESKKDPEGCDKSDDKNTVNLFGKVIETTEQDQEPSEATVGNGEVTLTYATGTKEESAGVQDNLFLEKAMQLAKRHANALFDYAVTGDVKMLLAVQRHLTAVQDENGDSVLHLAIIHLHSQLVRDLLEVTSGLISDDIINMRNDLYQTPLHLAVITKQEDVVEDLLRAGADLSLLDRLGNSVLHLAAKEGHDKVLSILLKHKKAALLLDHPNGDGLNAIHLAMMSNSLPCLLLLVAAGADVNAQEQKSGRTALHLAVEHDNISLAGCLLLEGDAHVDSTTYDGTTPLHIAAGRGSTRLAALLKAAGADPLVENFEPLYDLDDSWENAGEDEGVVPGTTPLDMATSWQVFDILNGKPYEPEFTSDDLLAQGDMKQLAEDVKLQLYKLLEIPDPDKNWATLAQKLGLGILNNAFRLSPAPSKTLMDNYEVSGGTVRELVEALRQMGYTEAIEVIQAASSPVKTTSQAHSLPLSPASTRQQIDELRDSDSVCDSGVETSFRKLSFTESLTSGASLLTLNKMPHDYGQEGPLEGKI

Cc1nc(-c2ccccn2)ncc1C(=O)Nn1cc(C)c2cc(F)ccc21
active: [2] 50 µM | [5] 34.2 µM | [8] 77.7 µM
not listed: [9]
inactive: all other assays above

CCCCCOC(C)=O
not listed: [6] | [9]
inactive: all other assays above

CCN(CC)C(=S)SSC(=S)N(CC)CC
not listed: [9]
inactive: all other assays above

CCCCCCCCCCCCCCO
not listed: [6] | [9]
inactive: all other assays above

NC(=O)NN=Cc1ccc([N+](=O)[O-])o1
active: [3] 9.92 µM | MYC, MYC (gene 4609) 0.151 µM | [4] 0.256 µM
not listed: [9]
inactive: all other assays above

Cc1ccc(S(=O)(=O)NC(=O)NN2CCCCCC2)cc1
not listed: [9]
inactive: all other assays above

OC[C@H]1O[C@@H]2O[C@H]3[C@H](O)[C@@H](O)[C@@H](O[C@H]4[C@H](O)[C@@H](O)[C@@H](O[C@H]5[C@H](O)[C@@H](O)[C@@H](O[C@H]6[C@H](O)[C@@H](O)[C@@H](O[C@H]7[C@H](O)[C@@H](O)[C@@H](O[C@H]1[C@H](O)[C@H]2O)O[C@@H]7CO)O[C@@H]6CO)O[C@@H]5CO)O[C@@H]4CO)O[C@@H]3CO
not listed: [9]
inactive: all other assays above

OCCNCCO
active: [8] 50 µM
not listed: [9]
inactive: all other assays above

O=S(=O)(O)c1ccc(N=Nc2c(O)ccc3cc(S(=O)(=O)O)ccc23)cc1
inactive: all assays above

O=S1(=O)CCCO1
not listed: [9]
inactive: all other assays above

C[C@]12C=CC(=O)C=C1CC[C@H]1[C@@H]3C[C@@H](O)[C@](O)(C(=O)CO)[C@@]3(C)C[C@H](O)[C@@]12F
not listed: [9]
inactive: all other assays above

CC(=O)c1ccccc1
not listed: [9]
inactive: all other assays above

CCOC(N)=O
not listed: [9]
inactive: all other assays above

CC(C)CCCCCCOC(=O)C1CCCCC1C(=O)OCCCCCCC(C)C (centres undefined)
active: [1] 9.92 µM
not listed: [9]
inactive: all other assays above

CCCCC(CC)C(=O)OCCOCCOCCOC(=O)C(CC)CCCC (centres undefined)
not listed: [9]
inactive: all other assays above

OC[C@H]1O[C@@](CO)(O[C@H]2O[C@H](CO)[C@@H](O)[C@H](O)[C@H]2O)[C@@H](O)[C@@H]1O
not listed: [9]
inactive: all other assays above

CCCOc1ccc(S(=O)(=O)N2CCN(CC)CC2)cc1-c1nc2c(CC)n(Cc3ccccn3)nc2c(=O)[nH]1
active: [1] 56.7 µM
not listed: [9]
inactive: all other assays above

c1ccc2ncccc2c1
not listed: [9]
inactive: all other assays above

O=C(O)c1cccc(C(=O)O)c1
not listed: [9]
inactive: all other assays above

OC(Cn1cncn1)(Cn1cncn1)c1ccc(F)cc1F
not listed: [6] | [9]
inactive: all other assays above

OCc1ccccc1
inactive: all assays above

CC[C@H](C)C(=O)O[C@H]1C[C@H](O)C=C2C=C[C@H](C)[C@H](CC[C@@H](O)C[C@@H](O)CC(=O)O)[C@H]21
not listed: [9]
inactive: all other assays above

CC(C)C(=O)Nc1ccc([N+](=O)[O-])c(C(F)(F)F)c1
inactive: [6] | [7]
active: [1] 85.7 µM | [2] 60.8 µM | [3] 50 µM | MYC, MYC (gene 4609) 50 µM | [4] 79.6 µM | [5] 13.5 µM | [8] 45.4 µM

O=C1CN(N=Cc2ccc([N+](=O)[O-])o2)C(=O)N1
active: [1] 91.3 µM | MYC, MYC (gene 4609) 80.1 µM | [8] 32.7 µM
not listed: [9]
inactive: all other assays above

CCCc1ccccc1
not listed: [9]
inactive: all other assays above

c1ccc2c(c1)-c1cccc3c1c-2cc1ccccc13
inactive: [3] | [4] | [7]
active: [1] 5.49 µM | [2] 19.6 µM | MYC, MYC (gene 4609) 2.06 µM | [5] 8.43 µM | [6] 14.3 µM | [8] 18.8 µM

O=C(O)c1ccc2c(c1)nc(C(=O)NC1CCN(C3CC3)CC1)n2Cc1cc(-c2ccc(Cl)s2)on1
not listed: [6]
inactive: all other assays above

CCCCCCCC/C=C\CCCCCCCC(=O)OC[C@@H](O)[C@H]1OC[C@H](O)[C@H]1O
not listed: [9]
inactive: all other assays above

CCc1ccc(O)c(C(C)(C)C)c1
not listed: [6] | [9]
inactive: all other assays above

Cc1ncc([C@@H](CCCCCCc2ccc3c(n2)NCCC3)CC(=O)O)cn1
active: [1] 0.382 µM | [4] 0.145 µM
not listed: [6] | [9]
inactive: all other assays above

O=C(NO)C1(NS(=O)(=O)c2ccc(Oc3ccc(F)cc3)cc2)CCOCC1
active: [1] 76.6 µM | MYC, MYC (gene 4609) 78.5 µM | [5] 68.4 µM | [8] 80.7 µM
not listed: [9]
inactive: all other assays above

O=c1[nH]cnc2c1ncn2[C@H]1CC[C@@H](CO)O1
not listed: [9]
inactive: all other assays above

CCOc1ccc2[nH]cc(C(=O)NCc3ccccc3)c(=O)c2n1
active: [5] 50 µM
not listed: [9]
inactive: all other assays above
